PubChem BioAssay (EPA / NIEHS)
Inconclusive results are not listed. Calls of active or inactive are those of the source. How the source made its calls: active means hit-call score of the fitted dose curve at least 0.9, where 1 is the maximum; inconclusive means response in the unintended direction; inactive means score below 0.9.

Assay: ACEA_ER_AUC_viability: ACEA Biosciences xCELLigence Real-Time Cell Analysis on Estrogen Receptor Agonism for Viability (AID 2283782);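 further: continuous compound exposure with impedance area under curve over 80 h; hit means loss of impedance signal meaning reduced cell growth or viability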
In short: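 T47D cells preconditioned in phenol red-free RPMI with charcoal-stripped FBS, then dosed with 8-point 1:4 series from 100 uM (up to 0.5% DMSO). Impedance monitored up to ~80 h; area-under-curve loss versus DMSO taken as viability.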

SMILES | AC50 | outcome
COc1cc([C@@H]2c3cc4c(cc3[C@@H](O[C@@H]3O[C@@H]5CO[C@@H](C)O[C@H]5[C@H](O)[C@H]3O)[C@H]3COC(=O)[C@H]23)OCO4)cc(OC)c1O | 10.6 µM (active) | 
C=C(C)[C@H]1CC=C(C)C(=O)C1 |  | inactive
CC(C)CCCCCCCCCCCCCCC(=O)O | 50 µM (active) | 
C/C=C(\C)C(=O)OCCc1ccccc1 | 67.4 µM (active) | 
CCCCCCCC/C=C\CCCCCCCC(=O)OCC |  | inactive
CCOCCOCCOCC |  | inactive
O=C(c1ccccc1)C(O)c1ccccc1 (centres undefined) |  | inactive
O=[N+]([O-])c1cccc(Cl)c1 |  | inactive
OCCCCC(O)CO (centres undefined) |  | inactive
c1ccc(CCc2ccccc2)cc1 |  | inactive
C=Cc1ccncc1 | 37.3 µM (active) | 
CCCCC(CC)COC(=O)c1ccc(O)cc1 (centres undefined) | 22.4 µM (active) | 
CCCCCCCC(=O)OCC(O)CO (centres undefined) |  | inactive
Nc1ccc(Cl)c([N+](=O)[O-])c1 |  | inactive
CCCCCCOC(=O)CCC |  | inactive
CN(C)C(=O)Nc1ccc(Oc2ccc(Cl)cc2)cc1 |  | inactive
C1=CC2C3C=CC(C3)C2C1 (centres undefined) |  | inactive
CCC(=O)OCCOc1ccccc1 |  | inactive
CCCCCCCCCC(C)C=O (centres undefined) |  | inactive
O=C(Nc1ccc2c(O)c(N=Nc3ccc(N=Nc4ccc(S(=O)(=O)O)cc4)cc3)c(S(=O)(=O)O)cc2c1)c1ccccc1 |  | inactive
O=C1c2ccccc2C(=O)c2c(O)ccc(O)c21 |  | inactive
Nc1ccc2c(O)cc(S(=O)(=O)O)cc2c1 |  | inactive
O=C(O)CCCCCCCCCCCC(=O)O | 50 µM (active) | 
CCc1cc(C(C)(C)C)c(O)c(C(C)(C)C)c1 | 81.8 µM (active) | 
